Source: PubChem BioAssay
Six1-Eya2 inh = qHTS Assay for Inhibitors of the Six1/Eya2 Interaction. Homeobox protein SIX1 (Homo sapiens) + Protein phosphatase EYA2 (Homo sapiens), …. AlphaScreen GST-Six1/His-Eya2 binding, biochemical; stronger effect = lower value. AID 651725, 2012. 0.56% of 360,000 active. activity change, % (test concentration not listed); in the data active = activity change below about -65%; inconclusive = mostly about -30% to -63%
Target sequence (O00167 whole entry, looked up): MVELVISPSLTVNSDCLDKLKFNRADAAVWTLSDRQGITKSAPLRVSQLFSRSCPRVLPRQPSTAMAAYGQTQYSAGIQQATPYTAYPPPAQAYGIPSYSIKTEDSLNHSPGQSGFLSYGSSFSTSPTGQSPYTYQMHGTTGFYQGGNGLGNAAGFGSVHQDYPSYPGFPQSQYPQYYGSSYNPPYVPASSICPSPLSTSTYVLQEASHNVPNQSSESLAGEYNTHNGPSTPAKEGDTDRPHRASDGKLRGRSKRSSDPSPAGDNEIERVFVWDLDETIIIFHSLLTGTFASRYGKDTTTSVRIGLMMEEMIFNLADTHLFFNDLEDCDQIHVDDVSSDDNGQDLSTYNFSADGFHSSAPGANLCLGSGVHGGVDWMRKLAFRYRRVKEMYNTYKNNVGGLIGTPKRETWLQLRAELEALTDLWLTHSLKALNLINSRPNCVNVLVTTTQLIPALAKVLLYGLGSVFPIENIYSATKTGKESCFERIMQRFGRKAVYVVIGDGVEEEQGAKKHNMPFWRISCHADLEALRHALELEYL
Target sequence (Q15475 whole entry, looked up): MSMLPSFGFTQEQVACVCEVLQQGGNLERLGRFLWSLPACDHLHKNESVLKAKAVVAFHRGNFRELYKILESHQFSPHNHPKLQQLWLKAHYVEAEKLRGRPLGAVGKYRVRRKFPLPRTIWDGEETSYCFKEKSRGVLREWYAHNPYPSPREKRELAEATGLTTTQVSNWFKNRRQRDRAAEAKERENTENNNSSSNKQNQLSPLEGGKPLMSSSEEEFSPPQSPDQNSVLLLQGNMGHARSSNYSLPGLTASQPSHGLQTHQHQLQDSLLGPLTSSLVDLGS
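AlphaScreen luminescence read after one hour at 37 °C in darkness. Pin-transferred compounds met GST-Six1 and His-Eya2 protein (5X stock 250 nM/500 nM) plus glutathione donor and Ni-chelate acceptor beads (5X, 50 ug/mL).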
BAZ2B block = qHTS Assay for Inhibitors of BAZ2B. Bromodomain adjacent to zinc finger domain protein 2B (Homo sapiens), Q9UIF8. AlphaScreen BAZ2B-H3K14Ac peptide displacement. Potency, µM (highest dose often 114 µM), actives largely listed as inhibitors. 4.4% of 360,000 active; note: nearly all actives have a fitted effect of over 60% in size
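In this displacement format the biotinylated H3(5-23) peptide acetylated at Lys14 serves as ligand at 50 nM, with BAZ2B at 50 nM in PBS pH 7.4 containing 0.01% Tween-20. Donor and acceptor beads are 10 ug/mL final.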
HP1b binding inh = HTS for Inhibitors of HP1-beta Chromodomain Interactions with Methylated Histone Tails | AID 540317, 2011 | 0.56% of 390,000 active | Potency, µM (doses to about 114 µM), usual class: inhibitors | AlphaScreen HP1-beta / biotin-H3K9me3 peptide binding; note: nearly all actives have a fitted effect of over 70% in size
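HP1-beta protein (50 nM final) preincubated 30 min at room temperature with biotinylated H3(1-18)K9me3 peptide (50 nM) in PBS pH 7.4, 0.01% Tween-20, then compound added for 30 min. AlphaScreen streptavidin donor/nickel chelate acceptor beads (10 ug/mL final), 30 min dark, luminescence read.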
JMJD2A Tudor = qHTS Assay for Inhibitors of JMJD2A-Tudor Domain; AID 504339, 2011; AlphaScreen JMJD2A-Tudor / H3K4me3 peptide binding; Potency, µM (top dose mostly 114 µM), hits mostly inhibitors; 4.4% of 390,000 active; Lysine-specific demethylase 4A (Homo sapiens), O75164; note: nearly all actives have a fitted effect of over 50% in size
G9a inh = qHTS Assay for Inhibitors of Histone Lysine Methyltransferase G9a; Histone-lysine N-methyltransferase EHMT2 (Homo sapiens), Q96KQ7; G9a H3K9 monomethylation, AlphaScreen, 2 h; Potency, µM (highest dose often 102 µM), usual class: inhibitors; 8.8% of 350,000 active; AID 504332, 2011; note: nearly all actives have a fitted effect of over 75% in size
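Quantitative HTS format: methyltransferase activity on a biotin-tagged H3K9 peptide is measured by AlphaScreen, using a rabbit anti-monomethyl-H3K9 antibody with streptavidin donor and anti-IgG acceptor beads. Final levels are 20 nM enzyme, 500 nM peptide, 20 uM SAM; 2 h RT.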
CtBP-E1A inh = qHTS Assay for Inhibitors of the CtBP/E1A Interaction; 0.49% of 340,000 active; activity change, % (test concentration not listed); CtBP / adenovirus E1A interaction (AlphaScreen); AlphaScreen GST-E1A/His-CtBP binding, 1536-well; stronger effect = lower value; in the data active = activity change below about -65%; inconclusive = mostly about -30% to -63%
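Homogeneous bead-based format: GST-tagged E1A captured on glutathione donor beads, His-tagged CtBP on nickel acceptor beads; compounds precede bead addition by 2 h at 37 °C.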
Numbers stand for hits; – = inactive; ? = inconclusive; · = no result shown; ! = not active in a repeat; [ ] = remark or other dose. An excerpt weighted towards active compounds, which were near 10% of everything screened. Unless noted, calls come from the whole dose curve; as a rule, active = well fitted inhibition curve with a large enough effect; inconclusive = small, poorly fitted or top-dose-only effect; inactive = no such curve, though single readings can be large or run the other way.

SMILES	Six1-Eya2 inh	BAZ2B block	HP1b binding inh	JMJD2A Tudor	G9a inh	CtBP-E1A inh
COc1cc(NC(=O)CCCc2c[nH]c3ccccc23)cc(OC)c1	–	?	–	?	–	·
CC(C)CN(C(=O)CN1CCN(c2ccc(O)cc2)CC1)c1c(N)n(CC(C)C)c(=O)[nH]c1=O	–	–	50µM	?	?	–
O=C(Nc1nnc(-c2ccc(Cl)cc2)o1)C1=COCCO1	–	50µM	–	?	–	–
CCc1cccc(NC(=O)CCSCCC(=O)Nc2cccc(CC)c2)c1	–	–	–	–	50.1µM	–
COC(=O)c1cc(Br)c(=O)n(CCN2CCCCC2)c1	–	–	–	–	–	–
COC(=O)C1=C[C@@H](C(=O)OC)[C@H]2C3=C(C(=O)[C@@]2(C)NC(=O)c2ccccc2)[C@H](C)C(C(=O)OC)=C(C(=O)OC)[C@@H]3C1	·	·	–	–	·	·
Cc1cccc(N(C(=O)c2snc(C(N)=O)c2N)C(C(=O)NCc2ccccc2)c2ccncc2)c1 (stereo not drawn)	–	–	?	–	50.1µM	–
CC(C)CCN1C(=O)c2ccc(C(=O)Nc3ccc(Br)cc3C(=O)O)cc2C1=O	–	45µM	–	56µM	·	·
O=C(Nc1ccc2c(c1)OCCO2)C1CCN(S(=O)(=O)c2ccc3c(c2)OCCO3)CC1	–	–	–	–	–	–
CCOc1ccc(NC(=O)Cn2c(=O)n(Cc3ccc4c(c3)OCO4)c(=O)c3ccc(C(=O)NC4CCCCC4)cc32)cc1	·	·	–	–	–	·
COc1cc([N+](=O)[O-])ccc1NC(=O)NNC(=O)CCc1ccccc1	–	–	–	–	–	–
NC(=O)CC(NC(=O)c1cccc(Br)c1)c1ccc(N2CCN(c3ccc(F)cc3)CC2)c([N+](=O)[O-])c1 (stereo not drawn)	–	?	–	?	45µM	–
Cc1ccc(CNC(=O)Nc2cn(CC(C)C)c(=O)c3ccccc23)cc1	·	–	–	–	?	·
CC1CCCCC1NC(=O)c1ccc(S(=O)(=O)NNC(=O)c2ccncc2)cc1 (stereo not drawn)	–	89µM	–	3.5µM	·	–
O=C(COC(=O)Cn1cnc2ccccc2c1=O)NCCC1=CCCCC1	–	–	–	–	11.2µM	–
COc1cc(CCC(=O)Nc2c(C(=O)N3CCN(c4ccccc4OC)CC3)oc3ccccc23)on1	–	?	–	?	·	–
CC(Sc1cccc[n+]1[O-])C(=O)Nc1ccc([N+](=O)[O-])cc1Cl (stereo not drawn)	–	–	–	–	50µM	–
COc1ccc(NC2C=CS(=O)(=O)C2)cc1 (stereo not drawn)	–	–	–	–	–	–
O=C1N(c2ccccc2)c2ccccc2C1(Cc1ccncc1)Cc1ccncc1	–	?	–	–	13µM!	–
Cc1ccc2c(c1)N(CC(=O)Nc1ccccc1C(F)(F)F)C(=O)c1cccnc1O2	·	–	–	–	–	·
CC(C)Sc1nnc(Nc2ccccc2)s1	–	–	–	–	50µM	–
CCOC(=O)c1c(NC(=O)CS(=O)(=O)c2ccc(C)cc2)sc2c1CCCCC2	·	–	–	–	–	·
O=C(CCCn1c(=O)c2cccn2c2cccnc21)Nc1ccccc1Br	·	–	–	–	–	·
COc1ccc(C2=NN(C(N)=S)C(c3ccccc3)C2)cc1 (stereo not drawn)	–	?	–	–	?	–
Cc1cc(NC(=O)Cc2cccs2)no1	–	45µM	?	18µM	?	–
SMILES	Six1-Eya2 inh	BAZ2B block	HP1b binding inh	JMJD2A Tudor	G9a inh	CtBP-E1A inh
CC(NC(=O)c1ccco1)C(c1cccs1)N1CCN(c2ccc(F)cc2)CC1 (stereo not drawn)	–	50µM	–	–	50µM	–
COc1ccc(NC(=O)COc2ccc(S(=O)(=O)NC3CCCCC3)cc2)cc1OC	·	–	–	–	–	·
CC(C)CCNC(=O)CCn1c(=O)c2cccn2c2cccnc21	·	–	–	–	–	·
COC(=O)c1ccc(CSC2=NC[C@@H]3[C@@H]4C(=O)N(Cc5ccccc5)C(=O)[C@@H]4[C@](Cc4ccccc4)(C(=O)OC)N23)cc1	–	·	–	79µM	·	–
O=S(=O)(Nc1ccc(S(=O)(=O)Nc2ccccc2)cc1)c1ccccc1	–	–	–	–	–	–
O=C(O)c1cccc(N2C(=O)/C(=C/c3ccc([N+](=O)[O-])cc3)C=C2c2ccccc2)c1	–	40µM	–	25µM	16µM	·
COc1cccc(NC(=O)c2oc3ccccc3c2NC(=O)c2ccc(C(F)(F)F)cc2)c1	·	–	–	–	–	·
Cc1oc(-c2ccccc2)cc1C(=O)Nc1cccc(/C=C/C(=O)O)c1	–	45µM	?	?	–	–
O=C(CNCc1ccco1)Nc1ccc(N2CCCCCC2)cc1	–	28µM	40µM	20µM	8.9µM	–
Cc1ccccc1NC(=S)Nc1ccc2[nH]c(=O)[nH]c2c1	–	–	–	–	50.1µM	–
O=S(=O)(Nc1c(Br)cc(Br)c2cccnc12)C1CC1	·	·	–	25µM	·	·
COc1cc2c(cc1OC)C1C(=O)c3ccc4c(c3OC1CO2)C=CC(C)(C)O4 (stereo not drawn)	·	·	·	·	–[2.33 µM]	·
O=C(CN1CCN(c2ccc(F)cc2)CC1)c1cccs1	–	–	–	–	15.8µM	·
CCCCNC(=O)c1onc(CSc2nc3ccccc3[nH]2)c1C(=O)NCCCC	–	–	–	–	71µM	–
CCOC(=O)c1c(-c2ccc(OC)cc2)csc1NC(=O)CCN1CCOCC1	–	22µM	?	20µM	3.5µM	–
CC(=O)c1ccc(S(=O)(=O)N2CCn3cccc3C2c2ccc(F)c(F)c2)cc1 (stereo not drawn)	·	–	–	–	?	·
COCCn1c(=O)c(-c2cccc(C#N)c2)nc2cnc(N3CCOCC3)nc21	·	·	·	·	–[0.501 µM]	·
NNC(=O)c1oc2nc(-c3ccc(Cl)cc3)cc(-c3ccccc3)c2c1N	–	?	–	–	–[2.33 µM]	–
C[C@@H](C(=O)O)[C@H]1C[C@]1(C)[C@H](NC(=O)OCc1ccccc1)c1ccccc1	–	–	–	–	79µM	–
Cc1[nH][nH]c(=O)c1N=Nc1ccccc1C#N	·	?	·	·	45µM	·
COc1cc(O)c(C(CC(=O)N2CCCCC2)c2ccc(N(C)C)cc2)c(OC)c1 (stereo not drawn)	–	?	–	50µM	?	–
Cc1c(Cc2c(C)n(C)n(-c3ccccc3)c2=O)c(=O)n(-c2ccccc2)n1C	–	–	–	–	–	–
O=C(COC(=O)c1cccc(Br)c1)NCc1ccco1	–	·	?	17.8µM	·	–
COC(=O)C1=C(C)N(C(C)C)C(=O)C1(NC(=O)c1ccc(C(C)(C)C)cc1)C(F)(F)F (stereo not drawn)	·	–	–	–	–	·
Cc1c(Cl)cccc1NC(=O)C1C2C=CC(C2)C1C(=O)O (stereo not drawn)	–	–	–	–	–	–
COc1cc(/C=N/NC(=O)c2ccc(Cn3cc([N+](=O)[O-])cn3)o2)cc(Br)c1O	–	–	–	–	8.9µM	–
